Screening results deposited in PubChem BioAssay by National Center for Advancing Translational Sciences (NCATS).
In the library only some 1.3% were active in any assay of this set; here they are far more common.
RE007 growth inh: less growth of the S. pombe RE007 Vpr strain; S. pombe RE007 Vpr strain, BacTiter-Glo ATP luminescence, 24 h; 360,000 compounds, 0.21% hits; Potency, µM (highest dose often 92.2 µM), without a hit: at the highest dose activity change, negative = less growth, actives largely listed as inhibitors; active = well fitted falling curve with a large enough effect; inconclusive = small, poorly fitted or top-dose-only effect; inactive = no such curve, though single readings can be large or run the other way; note: nearly all actives have a fitted effect of over 50% in size
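Fission yeast RE007 carrying one integrated HIV-1 vpr copy, seeded at OD 0.01 in PMG+AL medium with 23 nL pinned compound. Grown 24 h at 30 degrees; viability read by BacTiter-Glo luminescence after 5 min.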
Vaccinia mCherry: vaccinia inhibition (mCherry reporter) | Vaccinia virus mCherry reporter infection, fluorescence | Potency, µM (highest dose often 36.5 µM), for inactives: at the highest dose activity change, negative = inhibition, usual class: inhibitors | 310,000 compounds, 0.63% hits; calls by dose curve; tested in A549 cells; note: nearly all actives have a fitted effect of over 35% in size
AMA1-RON2 inh: inhibitors of Plasmodium falciparum AMA1-RON2 interaction | AlphaScreen AMA1-biotinylated RON2 peptide binding | Potency, µM (top dose mostly 58.2 µM), for the others: at the top dose activity change, negative = inhibition, hits mostly inhibitors | 360,000 compounds, 0.2% hits | AID 720542;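 note: 0% = vehicle wells and -100% = peptide control; nearly all actives have a fitted effect of over 45% in size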
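AMA1 (3D7) with his tag at 25 nM final met compounds first, then biotinylated RON2 peptide at 25 nM; detection used donor plus acceptor beads, 10 µg/mL apiece, read by AlphaScreen after 30 min at room temperature.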
VACV Venus inh: inhibitors of vaccinia virus (Venus reporter); Vaccinia virus Venus reporter expression, fluorescence; Potency, µM (top dose mostly 36.5 µM), without a hit: at the top dose activity change, negative = inhibition, hits mostly inhibitors; 330,000 compounds, 0.46% hits; AID 720580; calls by dose curve; tested in A549 cells; note: nearly all actives have a fitted effect of over 30% in size
LmPK inh: LmPK (Leishmania mexicana) enzyme inhibition; 290,000 compounds, 0.37% hits; AID 1721; Potency, µM (doses to about 57.5 µM), without a hit: top-dose activity change, negative = inhibition, hits mostly inhibitors; Q27686; purified LmPK, Kinase-Glo ATP luminescence, 1 h
Target sequence (Q27686 whole entry, looked up): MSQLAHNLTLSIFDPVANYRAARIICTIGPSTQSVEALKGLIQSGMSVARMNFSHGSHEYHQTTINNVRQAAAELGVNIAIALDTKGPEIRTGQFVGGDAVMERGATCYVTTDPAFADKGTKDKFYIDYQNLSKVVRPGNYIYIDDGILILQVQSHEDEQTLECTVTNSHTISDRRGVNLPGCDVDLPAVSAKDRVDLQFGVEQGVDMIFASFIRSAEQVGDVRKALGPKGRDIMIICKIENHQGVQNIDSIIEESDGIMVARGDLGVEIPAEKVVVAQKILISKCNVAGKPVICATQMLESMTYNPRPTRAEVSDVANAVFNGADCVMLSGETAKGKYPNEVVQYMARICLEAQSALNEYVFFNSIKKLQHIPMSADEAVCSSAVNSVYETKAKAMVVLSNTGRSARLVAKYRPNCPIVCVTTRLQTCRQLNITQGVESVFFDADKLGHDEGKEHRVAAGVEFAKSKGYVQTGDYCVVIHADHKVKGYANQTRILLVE
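Screened at intermediate enzyme activity to detect both inhibitors and activators: LmPK at 0.1 nM, with a 0.5 nM enzyme column as activation reference. PEP 0.5 mM, ADP 0.1 mM; ATP detected by luminescence after 1 h.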
Tb PYK inh: T. brucei pyruvate kinase inhibition. Potency, µM (series often up to 76.8 µM), for inactives: top-dose activity, negative = inhibition, usual class: inhibitors. AID 624173. TbPYK enzyme, Kinase-Glo Plus ATP luminescence, 45 min. 410,000 compounds, 0.12% hits; note: nearly all actives have a fitted effect of over 50% in size
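TbPYK + substrate in 50 mM TEA pH 7.2, 100 mM KCl, 10 mM MgCl2, 0.05% BSA, 0.01% Tween-20; cpd pinned; ADP 130 uM final; 45 min RT; Kinase-Glo Plus 10 min; luminescence endpoint.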
Numbers without * were called inactive; i = inactive; ? = inconclusive; . = no result shown; [ ] = remark or other dose. Unless noted, calls come from the whole dose curve; as a rule, active = well fitted curve in the direction sought with a large enough effect; inconclusive = small, poorly fitted or top-dose-only effect, or another doubt; inactive = no such curve, though single readings can be large; an effect the other way counts as inactive or inconclusive. Unless noted, % is set by controls: 0 for no effect and ±100 for the full control effect; potency is the fitted concentration of half-maximal effect.

SMILES	RE007 growth inh	Vaccinia mCherry	AMA1-RON2 inh	VACV Venus inh	LmPK inh	Tb PYK inh
Cc1cc(C)cc(N2C(=O)NC(=O)/C(=C\c3cccn3-c3ccc(Cl)cc3)C2=O)c1	-6.8%	-12.4%[1.46 µM]	-15.1%	-1.2%	0.7%	-2.9%
N=C1C=CC(=C(c2ccc(N)cc2)c2ccc(N)cc2)C=C1	?	?	14.1µM*	?	.	?
O=[N+]([O-])c1ccc(O)c(C2=NNC(c3ccccc3F)C2)c1 (centres undefined)	-17.0%	?	64.1%	11.2µM*	-6.9%	-6.1%
Clc1ncccc1-c1nnn(-c2ccccc2)n1	-22.9%	i	10.5%	-1.1%	15.8µM*	-11.4%
COc1ccc2[nH]c3c(=O)n(CCCCC(=O)N4CCCC4)c(=S)[nH]c3c2c1	-5.6%	-10.2%	44.4%	-10.0%	2µM*	?
CCOC(=O)c1sc(NC(=O)Nc2ccccc2Cl)cc1C	-28.1%	?	-0.8%	10µM*	-29.9%	-12.2%
CCOC(=O)c1sc(NC(C)=O)cc1C	1.8%	i	26.2%	-24.8%	1.4%	-0.5%
Cc1cc(C)cc(N2C(=O)NC(=O)/C(=C\c3cccn3-c3ccccc3)C2=O)c1	-7.2%	?	-27.7%	14.1µM*	0.4%	-11.5%
COc1ccccc1CNC(=O)c1ccc(-c2ccccc2Cl)o1	-3.8%	?	0.0%	?	0.8%	0.6%
COc1cccc(-n2nc(C(N)=O)c(O)cc2=O)c1	2.8%	i	1.4%	-8.1%	-0.2%	2.8%
CC(=O)Nc1sc(N/N=C/c2ccc(O)cc2)nc1-c1ccc(C)cc1	19.7%	.	73.3%	.	18.0%	-2.9%
CN(Cc1ccccc1)c1cc2c(c3c1ccn3C)C1CCC2C1 (centres undefined)	-7.7%	i	15.8µM*	-2.0%	.	-7.7%
COc1ccc2nc(Nc3ccccc3OC)sc2c1	?	?	5.2%	-20.5%	17.8µM*	1.6%
S=c1[nH]nc(-c2ccc3ccccc3n2)n1-c1ccccc1	.	i	57.8%	-24.5%	28.2µM*	?
C=CCn1nc([N+](=O)[O-])nc1Sc1cccc2cccnc12	?	7.94µM*	-9.9%	8.91µM*	-0.1%	-16.2%
O=C(O)/C=C/C(=O)c1ccc2c(c1)CCc1ccccc1-2	?	?	-8.7%	?	.	35.5µM*
COC(=O)C1CCN(c2nc(CN(C)C3CCOC3)nc3cc(OC)c(OC)cc23)CC1 (centres undefined)	.	2.9%	.	13.0%	.	.
Cc1ccc(S(=O)(=O)c2nc(S(C)(=O)=O)sc2N(C)C)cc1	1.2%	-15.9%[1.46 µM]	-4.7%	11.2µM*	-0.9%	-9.1%
CCCNC(=O)CCCCn1c(=S)[nH]c2c([nH]c3ccc(OC)cc32)c1=O	1.3%	.	114.7%	.	-2.5%	-13.5%
CC(C)=CCC/C(C)=C\CC/C(C)=C\CC/C(C)=C\CC1=C(C)C(=O)c2ccccc2C1=O	.	.	.	.	.	0.0%
COc1cc(C(=O)N/N=C/C23CC[C@@H](O)CC2(O)CC[C@@H]2[C@@H]3CCC3(C)C(C4=CC(=O)OC4)CCC23O)ccc1O (some centres undefined)	1.3%	10µM*	7.7%	?	-3.4%	0.2%
COc1ccc(-c2n[nH]c(=S)n2-c2ccc3c(c2)OCCO3)cc1OC	4.5%	.	84.2%	.	?	?
COc1ccccc1CNC(=O)c1ccc(-c2ccccc2C(F)(F)F)o1	-19.1%	11.2µM*	2.0%	?	2.7%	-1.0%
Cc1[nH]c(=S)c(C#N)c2c1CCCC2	69.3%	i	122.3%	-15.5%	5.0%	3.55µM*
Cc1cccc(CN2C[C@H](Sc3ccccn3)C[C@H]2C(=O)Nc2ccc3sc(C)nc3c2)c1	.	-7.6%	.	1.6%	.	.
SMILES	RE007 growth inh	Vaccinia mCherry	AMA1-RON2 inh	VACV Venus inh	LmPK inh	Tb PYK inh
CCC1(C2CCN(Cc3cc4ccccc4o3)CC2)NC(=O)N(CC2COc3ccccc3O2)C1=O (centres undefined)	.	?	.	-35.4%	.	.
CC(=O)Nc1ccc2nc(NC(=O)c3cccs3)sc2c1	-23.1%	-5.7%	-2.4%	-6.4%	?	-11.2%
O=C(CCN1CCN(C(=O)c2ccccc2)CC1)c1ccc(Br)cc1	28.2µM*	-6.4%	4.7%	3.4%	-2.3%	0.0%
Oc1ccc(Cl)cc1C1=NNC(c2cccs2)C1 (centres undefined)	-18.1%	?	82.0%	-8.5%	0.1%	-25.3%
Cc1ccc2c(c1)CC1(CN2C)C(=O)OC(C)(C)OC1=O	-11.0%	7.08µM*	-5.1%	10µM*	15.8µM*	-2.1%
COc1ccc(-c2n[nH]c(=S)n2/N=C/c2cccn2C)cc1	3.0%	.	66.7%	.	-3.9%	2.51µM*
C[N+](C)(CCOc1ccccc1)Cc1ccccc1	-2.6%	i	-7.3%	-16.4%	.	0.8%
O=C1CCN(Cc2cccc(C(F)(F)F)c2)CCN1Cc1ccccn1	.	-6.5%	.	3.0%	.	.
COc1cc2c(cc1OC)C1O[C@](CCCCN3C(=O)c4ccccc4C3=O)(C2)OC2=C1C(=O)c1ccccc1C2=O	.	.	.	.	-8.0%[11.5 µM]	.
CCC1(C2CCN(C(=O)c3ccccc3C)CC2)NC(=O)N(CCc2scnc2C)C1=O (centres undefined)	.	-10.2%	.	-5.0%	.	.
Cc1nnc(N2CCN(C(=O)Nc3cc(F)ccc3F)CC2)c2nn(-c3ccc(Cl)cc3)c(C)c12	.	11.2µM*	.	?	.	1.8%
Cc1cc(C(=O)Nc2ccccc2-c2nc(CNC(=O)c3cc4ccccc4cn3)c(C)o2)c(C)o1	.	-8.1%	.	7.0%	.	.
COc1ccc(/C=N/Nc2nc(-c3ccc(C)cc3)c(NC(C)=O)s2)cc1	-15.3%	10µM*	41.4%	-18.4%	13.8%	-7.2%
Cc1ccc2oc3nc(C)c(C(=O)O)cc3c(=O)c2c1	-19.1%	-10.0%	-3.3%	-4.6%	15.8µM*	?
CCOC(=O)N1CCc2c(sc3c2c(=O)n(CCc2ccccc2)c(=O)n3Cc2ccc(C)cc2C)C1	.	-17.5%	.	-13.1%	.	-1.6%
Fc1ccccc1-n1c(-c2ccc3ccccc3n2)n[nH]c1=S	-16.9%	-3.7%	51.2%	-25.5%	-12.5%	?
NC(=S)N=Nc1c(O)[nH]c2cc(F)c(F)cc12	10.3%	3.16µM*	65.1%	2.24µM*	-5.3%	-3.4%
COc1cc2c(cc1N)-c1ccc(N)cc1C2	11.8%	i	3.98µM*	-10.7%	.	-24.4%
CCn1c(-c2ccc(-c3ccccc3)cc2)c[nH]c1=S	6.9%	i	10.2%	-13.9%	1.0%	-24.3%
COc1cc(=O)n2c(c1C(=O)NC(C)c1ccco1)CCN(CC=C(C)C)CC2 (centres undefined)	.	-10.2%	.	-11.4%	.	.
S=c1[nH]nc(-c2ccc3ccccc3n2)n1-c1ccc2c(c1)OCCO2	-3.4%	-10.4%	60.2%	-14.5%	8.91µM*	4.47µM*
